LmPK inh: inhibitors of Leishmania mexicana pyruvate kinase; Potency, µM (doses to about 57.5 µM), without a hit: at the top dose activity change, negative = inhibition, most hits filed as inhibitors; 290,000 compounds, 0.37% hits; AID 1721; purified LmPK, Kinase-Glo ATP luminescence, 1 h; Q27686; active means well fitted curve in the direction sought with a large enough effect; inconclusive means small, poorly fitted or top-dose-only effect, or another doubt; inactive means no such curve, though single readings can be large; an effect the other way counts as inactive or inconclusive; further: potency means the concentration at half of the fitted maximal effect; on the % scale 0 is the no-effect control and ±100 the full control effect
Target sequence (Q27686 whole entry, looked up): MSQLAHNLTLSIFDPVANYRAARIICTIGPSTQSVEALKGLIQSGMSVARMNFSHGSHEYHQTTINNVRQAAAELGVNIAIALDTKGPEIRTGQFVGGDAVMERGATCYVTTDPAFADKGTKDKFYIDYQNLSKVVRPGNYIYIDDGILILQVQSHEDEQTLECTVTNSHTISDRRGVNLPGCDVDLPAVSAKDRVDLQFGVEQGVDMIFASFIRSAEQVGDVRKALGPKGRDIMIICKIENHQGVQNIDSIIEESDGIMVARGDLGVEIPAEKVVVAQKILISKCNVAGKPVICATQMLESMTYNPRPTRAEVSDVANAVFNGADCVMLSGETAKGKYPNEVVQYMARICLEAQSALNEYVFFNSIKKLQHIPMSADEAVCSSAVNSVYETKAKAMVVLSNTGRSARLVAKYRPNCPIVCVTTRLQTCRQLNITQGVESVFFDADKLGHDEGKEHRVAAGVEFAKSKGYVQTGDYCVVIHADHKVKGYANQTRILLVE
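Purified LmPK (0.1 nM) converted ADP (0.1 mM) to ATP with PEP (0.5 mM) in imidazole buffer pH 7.2 with KCl and MgCl2, 1 h at room temperature. ATP was read by Kinase-Glo luminescence; data normalized to uninhibited and no-enzyme controls.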
TbPYK inhibitor: T. brucei pyruvate kinase inhibition | Q57TT1 | 410,000 compounds, 0.12% hits | Potency, µM (series often up to 76.8 µM), without a hit: at the top dose activity, negative = inhibition, usual class: inhibitors | TbPYK enzyme, Kinase-Glo Plus ATP luminescence, 45 min; active means well fitted curve in the direction sought with a large enough effect; inconclusive means small, poorly fitted or top-dose-only effect, or another doubt; inactive means no such curve, though single readings can be large; an effect the other way counts as inactive or inconclusive; further: potency means the concentration at half of the fitted maximal effect; on the % scale 0 is the no-effect control and ±100 the full control effect; nearly all actives have a fitted effect of over 50% in size
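Luminescence from Kinase-Glo Plus, added after a 45-minute room-temperature reaction, served as the end-point read-out. The enzyme and substrate were preincubated with compound before ADP (130 uM final) initiated turnover. Concentration-effect curves came from normalized qHTS data.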
SARS PLpro yeast: inhibitors of SARS-CoV papain-like protease in yeast; S. cerevisiae expressing SARS-CoV PLpro, growth rescue; Potency, µM (highest dose often 32.9 µM), without a hit: at the highest dose activity, positive = growth rescue, most hits filed as activators; 330,000 compounds, 0.19% hits; AID 485353; further: potency means the concentration at half of the fitted maximal effect; 0% is about no effect; nearly all actives have a fitted effect of over 55% in size
Cycloheximide cs: counter-screen for Shiga toxin inhibitors: cycloheximide protein synthesis inhibition; cell reporter, cycloheximide protein synthesis inhibition counterscreen; max response, %; 300,000 compounds, 12% hits; AID 2314; in the data active means max response mostly above about 13%, no sharp cut-off; inactive means mostly below about 14%; further: read at 38.3 µM for the half of the compounds with a filed dose; 0% is about no effect
NS1 function inh: influenza NS1 inhibition; Potency, µM (highest dose often 46.1 µM), without a hit: at the top dose activity, positive = more growth; 270,000 compounds, 0.4% hits; AID 2326; further: potency means the concentration at half of the fitted maximal effect; actives are rising curves; nearly all actives have a fitted effect of over 50% in size
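OD600 was taken as the measure of yeast growth restored by compound in an NS1-expressing S. cerevisiae strain. Cells had been washed out of glucose medium and diluted 1:100 into galactose -URA medium, pH 6.0.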
Shiga inhibitor: Shiga toxin inhibition; Vero cells, Shiga toxin protein synthesis inhibition reporter; inhibition, % at 38.7 µM; 290,000 compounds, 9.2% hits; AID 2315; in the data active means inhibition mostly above about 28%, no sharp cut-off; inactive means mostly below about 43%; further: 0% is about no effect
Numbers without * were called inactive; ? = inconclusive; nt = not tested or not shown; + = active, no number. This excerpt belongs to a sample that is enriched for hits. Unless noted, the call rests on the fitted dose curve.

SMILES	LmPK inh	TbPYK inhibitor	SARS PLpro yeast	Cycloheximide cs	NS1 function inh	Shiga inhibitor
CCC(Oc1cc(Cl)ccc1Cl)C(=O)N1CCC2(CC1)OCCO2 (configuration not stated)	-14%	-3%	-1%	31*	-14%	64*
N#Cc1cn(-c2ccccc2)nc1-c1ccco1	-1%	nt	-12%	26	-11%	37
COc1ccc(/C=C2\Oc3cc(OCC(=O)N4CCC(C(=O)O)CC4)ccc3C2=O)c(OC)c1	-4%	-3%	-16%	1	23%	-8
COc1cc2ncc(C(=O)c3ccccc3)c(N3CCN(Cc4ccccc4)CC3)c2cc1OC	0%	1%	-1%	1	6%	15
S=C(NCc1ccccc1)Nc1cccc2ccccc12	-6%	-7%	-1%	13	6%	30
Cc1ccc(-n2c(Cc3ccccc3)n[nH]c2=S)cc1	7.9µM*	?	6%	-1	5%	-12
CCOc1ccc(NC(=O)c2ccncc2)cc1	-11%	-1%	0%	17*	-2%	5
COc1ccc2c(c1)CC/C(=C/c1ccncc1)C2=O	-19%	-9%	-61%	32*	-18%	54
N=C1SCC(=O)N1c1nc(-c2ccccc2)cs1	3%	3%	-3%	21*	-12%	41
CC(C)(C)NC(=O)NC(=O)COC(=O)c1c(F)cccc1Cl	-1%	2%	2%	36*	-2%	109*
O=C(NCC(=O)N1CCN(Cc2ccccc2)CC1)c1ccc(Br)o1	4%	-4%	?	14*	-5%	16
Cc1cccc(OCCCn2c(CO)nc3ccccc32)c1	0%	1%	1%	44*	0%	122*
O=C1NC[C@H](CCCCN2C[C@H](Cc3ccc(O)cc3)N(Cc3ccccc3)C(=O)C2=O)N(CCc2ccc(O)cc2)C1=O	nt	0%	nt	nt	nt	nt
COc1ccc(C(=O)Nc2ccc3ccccc3c2)c(OC)c1	-7%	-1%	-10%	30*	-85%	86*
O=[N+]([O-])c1cccc(S(=O)(=O)N/N=C\c2ccc3c(c2)OCO3)c1	1%	3%	1%	43*	3%	75*
COc1cccc(CNC(=O)CCS(=O)(=O)c2cc3c4c(c2)CCN4C(=O)CC3)c1	nt	1%	nt	nt	nt	nt
Brc1c(-c2ccc3c(c2)OCO3)nc2ncccn12	-28%	-4%	-2%	20*	0%	33*
COc1cc(C)ccc1OCc1cc(C(=O)N2CCN(C)C[C@@H]2c2ccccc2)no1	1%	8%	2%	42*	-6%	67*
CCN1CCN(c2ccc(S(=O)(=O)N3CCOCC3)cc2NC(=O)c2ccc(F)cc2Cl)CC1	nt	-1%	1%	nt	nt	nt
CC(C)(C)c1ccc(OCCC(=O)NCCc2ccc(S(N)(=O)=O)cc2)cc1	-10%	5%	0%	-3	-13%	-12
O=S(=O)(c1ccccc1)N1CCN(C(=S)Nc2ccccc2Cl)CC1	5%	6%	10%	6	-26%	-8
C[C@H]1CCCCO[C@H](CN(C)CC2CCCCC2)[C@@H](C)CN([C@@H](C)CO)C(=O)c2cc(NS(=O)(=O)c3ccccc3)ccc2O1	nt	9%	nt	nt	nt	nt
CCOC(=O)c1ccc(NC(=O)CCn2nnc3ccccc32)cc1	1%	-13%	28%	12*	3%	42
Cc1ccc(C(=O)Nc2nc(COc3ccccc3)cs2)s1	0%	-7%	nt	31*	-41%	82*
Cc1cc(N/N=C/c2ccc3c(c2)OCO3)nc2ccccc12	-3%	-7%	-1%	47*	-3%	79*
SMILES	LmPK inh	TbPYK inhibitor	SARS PLpro yeast	Cycloheximide cs	NS1 function inh	Shiga inhibitor
Cn1c(SCC(=O)c2ccc(F)cc2)nnc1-c1ccccc1Br	nt	4%	nt	nt	nt	nt
CCN(CC(=O)Nc1c(F)cccc1F)C(=O)c1ccccn1	nt	3%	3%	nt	nt	nt
N#Cc1ccccc1OCC(=O)Nc1ccc2c(c1)OCO2	nt	8%	nt	nt	nt	nt
COCCn1c(C(F)(F)F)ccc(NC(=O)c2ccccc2)c1=O	-10%	-1%	-2%	48*	-5%	51*
[O-]/C(=C(\C(=S)Nc1cccc2ccccc12)[n+]1ccccc1)c1ccc2c(c1)OCCO2	5%	3%	4%	22*	16%	39
O=C(Cn1ncc(Cl)c(Cl)c1=O)N1CCN(Cc2ccccc2)CC1	10%	1%	0%	-4	nt	-20
O=C(NCc1ccccn1)Nc1ccc2c(c1)OCO2	0%	0%	6%	57*	1%	101*
O=C(c1ccc(C(F)(F)F)cc1)C1CCCN(C(=O)Cn2cncn2)C1 (configuration not stated)	1%	9%	-1%	-2	5%	-8
CCOc1ccccc1/C=N/NC(=O)c1cccc(Cl)c1	-1%	1%	9%	2	-9%	57*
CCN(CC(=O)Nc1ccc(Br)cc1)C(=O)Cc1cccc(F)c1	-2%	-1%	-3%	-2	-17%	18
CCOC(=O)C1C(=O)CC(=O)C(C(=O)OCC)C1c1ccc(O)cc1 (configuration not stated)	nt	-5%	nt	nt	nt	nt
CCOC(=O)c1c(C)[nH]c(-c2csc(C)n2)c1C	-6%	-2%	-6%	33*	-4%	62*
CC(C)(C)Nc1ncnc2sc(-c3ccccc3)cc12	-1%	3%	0%	11	-3%	29
COc1ccc(OCCNC(=O)c2ccccc2OCC(=O)Nc2ccc(NC(C)=O)cc2)cc1	-2%	1%	-12%	24*	?	18
Cc1cc(OCC(=O)N(C)C2CCCCC2)ccc1Cl	-1%	-4%	-3%	25*	nt	55
O=C1c2c(O)cc(O)cc2O[C@H](c2ccc(O)c(O)c2)C1O (some centres not stated)	nt	nt	nt	-7	nt	-10
COc1ccc(C2=N[C@@H](C(C)C)CO2)cc1	nt	nt	nt	64*	nt	+
Cc1sc2ncnc(N/N=C/c3cccc(O)c3)c2c1C	-2%	-7%	22%	42*	-19%	29*
CNc1ncc(C(=O)c2ccc(Cl)cc2)s1	2%	6%	-6%	35*	-23%	69*
Cc1cccc(CSc2[nH]c(=O)ncc2C)c1	-1%	-3%	0%	10	7%	10
CCOC(=O)c1c2c(n(-c3ccc(OC)cc3)c1C)C(=O)C(=O)c1ccccc1-2	nt	-2%	nt	nt	nt	nt
CCN(CC)C(=O)c1ccc(COc2ccc(Cl)c(C)c2)o1	2%	-7%	-4%	30*	-49%	nt
CC(C)CCNC(=O)NC(=O)COc1ccccc1C#N	0%	0%	-6%	19*	-1%	30*
COc1ccc(CCNC(=O)Cn2nnc(-c3ccc(Cl)cc3)n2)cc1OC	nt	-5%	nt	nt	nt	nt
COc1ccc(NC(=O)Nc2nnc(-c3ccncc3)s2)cc1	-4%	-1%	-1%	19	nt	26
COc1ccc(C2C(C(=O)Nc3ccc(C)cc3C)=C(C)Nc3nc4ccccc4n32)c(OC)c1 (configuration not stated)	nt	1%	nt	nt	nt	nt
Cc1ccc(OCC(=O)NC2CCCCCC2)cc1C	8%	0%	0%	25*	-37%	42
COc1ccc(C(CNC(=O)c2cccc3cccnc23)N(C)C)cc1 (configuration not stated)	4%	0%	-12%	5	-7%	-6
Cc1ccccc1C(=O)Nc1ccccc1C(=O)N/N=C\c1ccco1	-11%	-16%	-11%	-6	7%	0
